Assay outcomes as filed in PubChem BioAssay.
Most compounds without a hit are left out; they make up all but 1.5% or so of the library.
CCHFV vOTU inh = blocks the CCHF virus ovarian tumor domain protease; CCHFV vOTU protease, Pep-AMC fluorescence; inhibition, % at 11.5 µM; 370,000 tested, 0.55% active; AID 651958; in the data active = inhibition above about 30%; also: 0% = vehicle wells with enzyme and 100% = no enzyme wells
PrPC TRFRET = inhibitors of human cell surface prion protein PrPC; P04156; TR-FRET read-out; inhibition, % at 13.8 µM; 370,000 tested, 0.43% active; in the data active = inhibition above about 24%; also: 0% = median of the test wells and 100% = reference compound wells
Vc quorum ag = induces V. cholerae light production without autoinducers; V. cholerae BH1578 lux reporter, luminescence, 6 h; activation, % at 18.7 µM; 350,000 tested, 0.16% active; in the data active = activation mostly above about 9.7%, no sharp cut-off
DUSP3 inh = blocks human VHR1 dual specificity phosphatase; P51452; recombinant VHR phosphatase, pNPP absorbance; inhibition, % at 13.3 µM; 290,000 tested, 0.52% active; AID 1654; in the data active = inhibition above about 50%
Target sequence (P51452 whole entry, looked up): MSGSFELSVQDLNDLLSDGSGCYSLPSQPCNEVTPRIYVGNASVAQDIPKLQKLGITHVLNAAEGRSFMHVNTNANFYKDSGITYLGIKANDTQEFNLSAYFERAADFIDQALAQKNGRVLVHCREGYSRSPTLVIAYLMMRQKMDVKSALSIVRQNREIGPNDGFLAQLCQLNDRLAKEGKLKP
TcdB GH inh = TcdB glycohydrolase inhibition; TcdB glycohydrolase enzymatic assay, plate reader; inhibition, % at 9.99 µM; 350,000 tested, 0.24% active; AID 652162; in the data active = inhibition above about 10%
SSB-PriA inh = inhibitors of Klebsiella pneumoniae PriA binding to SSB C-terminal tail | AID 1272365 | inhibition, % at 33 µM | 430,000 tested, 0.6% active | AlphaScreen SSBct-PriA binding, biotinylated peptide; in the data active = inhibition mostly above about 37%, no sharp cut-off; inactive = mostly below about 20%;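 also: plate controls were negative control peptide for no effect and reference peptide for full effect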
Active calls of the source: *; i = inactive; . = not tested or not shown.

SMILES	CCHFV vOTU inh	PrPC TRFRET	Vc quorum ag	DUSP3 inh	TcdB GH inh	SSB-PriA inh
CCc1cc(=O)[nH]c(-n2[nH]c(-c3ccccc3)cc2=O)n1	-8	-3	-1	40	1	3
C=CCn1c(O)c(C=NNC(=O)CCCC)c(=O)[nH]c1=S	.	.	.	.	.	2
CCCCCCC(NC(=O)c1ccc(C)cc1)C(=O)O (stereo not drawn)	-2	2	i	.	1	57*
Cn1c(C(F)(F)F)nn(CC(=O)N2CCc3ccccc32)c1=O	.	.	.	.	.	0
COc1ccc(C(=O)Nc2ccc(N3CCOCC3)cc2)cc1S(=O)(=O)N1CCOCC1	-3	1	-6	.	1	-8
CC(=O)C(N=Nc1ccc(C(=O)O)cc1[N+](=O)[O-])=C(C)O	.	.	.	.	.	-13
COc1ccc2sc(N(CCCN3CCOCC3)C(=O)c3cccc([N+](=O)[O-])c3)nc2c1	.	.	.	.	.	47*
CC1=NN(c2ccccc2)C(=O)/C1=C\c1cn(-c2ccccc2)nc1C	-18	-2	0	22	0	0
CCN(CC)c1ccc(NC(=O)CN(C)Cc2cccs2)cc1	6	-3	0	53*	-1	32
C=CCN1C(=O)C(C)(C)COc2cc(NC(=O)COc3ccc(OC)cc3)ccc21	.	.	.	.	.	22
CCOC(=O)Cc1csc(NC(=O)CSc2nnc(-c3ccc(NS(=O)(=O)CC)cc3)o2)n1	11	-7	-3	.	.	-5
CC(=O)CCC1C2C(O)C(C(C)C)C(OC(=O)/C=C/c3ccccc3)CC12C (stereo not drawn)	0	5	0	6	0	-3
CCCCC(=O)NN=Cc1ccc(Sc2cccc3cccnc23)o1	.	.	.	.	.	100*
N#Cc1nc(COc2ccc(Cl)cc2)oc1N1CCCCCC1	9	12	0	-14	.	52*
O=C(NN=Cc1ccccn1)c1cccc([N+](=O)[O-])c1	.	.	.	.	.	-20
O=C(Cn1cncn1)NN=Cc1cc([N+](=O)[O-])ccc1O	.	.	.	.	.	40*
CCCN(CCC)S(=O)(=O)c1cccc(C(=O)Nc2ccc3c(c2)OCO3)c1	12	15	i	52*	.	-7
O=C(NN=Cc1cccc2ccccc12)c1ccncc1	.	.	.	.	.	0
O=C(O)c1ccccc1NS(=O)(=O)c1ccc(NN=Cc2ccc(O)c(O)c2)c([N+](=O)[O-])c1	.	.	.	.	.	44*
COc1cccc(-c2sc3ccccc3c2-c2ccc(OCCN3CCCC3)cc2)c1	1	-4	5	.	1	26
O=C(Nc1nc(-c2ccccn2)cs1)c1cc(Cl)ccc1[N+](=O)[O-]	-11	16	0	24	1	64*
COc1ccc(CNC(=O)c2cc(-c3ccncc3)nc3c(C)cc(C)cc23)cc1OC	1	16	-2	57*	1	-10
Cc1oc(-c2cccc(C(F)(F)F)c2)cc1C(=O)Nc1nccs1	.	.	.	.	.	-9
O=C(NCCn1nc(-c2ccc(F)cc2)ccc1=O)C1CCN(c2cc(-n3ccnc3)ncn2)CC1	.	.	.	.	.	-20
C#CCSc1nnc(-c2cccc3ccccc23)o1	0	-3	i	.	.	-87
SMILES	CCHFV vOTU inh	PrPC TRFRET	Vc quorum ag	DUSP3 inh	TcdB GH inh	SSB-PriA inh
Cc1ccccc1C(=O)N1CCN(CCNC(=O)C(=O)Nc2ccc(Br)cc2)CC1	-11	12	0	23	2	39*
O=C1CSC(=S)N1N=Cc1ccc(O)c(O)c1O	.	.	.	.	.	100*
c1ccc(Cn2nnc3c(N4CCN(Cc5ccc6c(c5)OCO6)CC4)ncnc32)cc1	-14	2	0	51*	.	-1
O=C(Nc1nc2c(s1)CCCC2)C1CCN(c2ccc(-n3cccn3)nn2)CC1	.	.	.	.	.	48*
CCOc1ccccc1-c1noc(-c2cn[nH]c2-c2ccccc2)n1	.	.	.	.	.	-11
CCC(CO)[n+]1c(C)cc(C=C2Sc3ccccc3N2Cc2ccccc2)cc1C (stereo not drawn)	.	.	.	.	.	-15
CCN(CC)CCNc1nc2c(F)cc(F)cc2s1	.	.	.	.	.	28
CCOC(=O)CC(NS(=O)(=O)c1cc(OC)c(C)cc1C)c1ccc(C)cc1 (stereo not drawn)	.	.	.	.	.	20
CNC(=O)C[C@H]1CC[C@@H]2[C@H](COc3ccc(NS(=O)(=O)c4ccccc4C)cc3C(=O)N2C)O1	.	.	.	.	12*	.
COc1ccc(S(=O)(=O)Nc2ccc(O)c(Sc3ncn[nH]3)c2)cc1	-16	-8	5	9	.	-17
Cn1cc(S(=O)(=O)N2CCN(c3ccccc3F)CC2)c(=O)n(C)c1=O	0	9	0	53*	1	-18
COc1cccc(-n2ccnc2SCC(=O)Nc2cc(OC)ccc2OC)c1	4	4	i	4	.	46*
CCCS(=O)(=O)n1nc(-c2ccccc2)cc1N	5	-3	0	54*	3	-2
Cn1c(C(=O)N2CCC(C(=O)N3CCN(Cc4ccc5c(c4)OCO5)CC3)CC2)cc2sccc21	-1	-1	0	15	1	-6
CCOc1ccc(CN(C(=O)c2oc3ccccc3c2C)C2CCS(=O)(=O)C2)cc1 (stereo not drawn)	-2	-9	-4	7	.	-1
O=C(CCCSc1ccc(F)cc1)N(Cc1ccccn1)c1nc2ccc([N+](=O)[O-])cc2s1	.	.	.	.	.	-8
CON=Cc1ccc(N2CCCC2)c([N+](=O)[O-])c1	.	.	.	.	.	39*
O=C(Cc1cccs1)Nc1ccc2c(c1)N(C(=O)[C@@H]1CCCO1)CC2	.	.	.	.	.	-5
C/C(CC(=O)Nc1cc(C)ccn1)=N\NC(=O)c1cccc(F)c1	10	0	0	52*	-1	.
Cc1ccc(S(=O)(=O)N2CCN(CC(O)c3ccccc3)CC2)cc1 (stereo not drawn)	-5	8	0	6	2	-9
O=C(C[C@H]1CC[C@H]2[C@@H](COC[C@@H](O)CN2Cc2ccccc2)O1)NCCc1ccccc1	.	.	.	.	15*	.
O=C(O)c1ccc(Cl)c(S(=O)(=O)NCc2ccco2)c1	0	-5	-1	-12	.	-13
CC(=NNc1nc2ccccc2s1)c1ncccn1	-3	16	1	.	1	2
COC(=O)c1ccccc1NC(=O)c1cc(C)oc1C	.	.	.	.	.	-14
Cc1ccc(-n2ncc3c(=O)n(CC(=O)NCC4CCCO4)cnc32)c(C)c1 (stereo not drawn)	.	.	.	.	.	-16
SMILES	CCHFV vOTU inh	PrPC TRFRET	Vc quorum ag	DUSP3 inh	TcdB GH inh	SSB-PriA inh
CCS(=O)(=O)C1CN(C(=O)c2cccc(SC)c2)C1	.	.	.	.	.	-9
C=CCOC(=O)C1=C(C)NC(SCC(=O)N(CC)CC)=C(C#N)C1c1ccco1 (stereo not drawn)	3	3	-7	-12	1	-3
COc1ccc(-c2noc(-c3cc(-c4ccccc4)n[nH]3)n2)cc1OC	.	.	.	.	.	-8
Nn1c(SCc2ccccc2F)nnc1-c1ccccn1	17	-5	-1	13	14*	4
Cc1ccc(S(=O)(=O)c2c(NS(=O)(=O)c3ccccc3)n(CCc3ccccc3)c3nc4ccccc4nc23)cc1	.	.	.	.	.	67*
O=C(NCc1ccc(F)cc1)C1CC(=O)N(C2CCCCCCC2)C1 (stereo not drawn)	1	-3	i	56*	2	-5
COc1ccc(-c2cc(=O)c3ccccc3o2)cc1	-288	9	0	26	-1	-2
Cc1cccc2sc(OC3CN(S(=O)(=O)c4ccc5c(c4)OCCO5)C3)nc12	.	.	.	.	.	3
COc1cccc(NC(=O)CSc2ccc3ccccc3n2)c1	.	.	.	.	.	-1
COc1ccc(S(=O)(=O)N2CCCC(C(=O)NCc3ccc(F)cc3)C2)cc1 (stereo not drawn)	5	13	-1	7	0	2
Cc1ccc(C)n1CC(=O)Nc1nc(-c2ccccn2)cs1	.	.	.	.	.	100*
Cc1ccc(NC(=O)CSc2ncc(S(=O)(=O)c3cccs3)c(N)n2)cc1Cl	.	.	.	.	.	-11
COc1cccc(NC(=O)CN(C)C(=O)c2cc3c(s2)CCCC3)c1	12	16	-1	.	-6	2
CN(C)S(=O)(=O)c1cccc(NC(=S)N/N=C/c2cc(Br)ccc2O)c1	13	-4	-3	9	1	.
CC1(C)Cc2nc(Cl)c(C#N)cc2CO1	-7	3	0	9	10*	-4
